Screening results (PubChem)
Most compounds without a hit are left out; they make up all but 8.8% or so of the library.
HPGD block = qHTS Assay for Inhibitors of HPGD (15-Hydroxyprostaglandin Dehydrogenase). 15-hydroxyprostaglandin dehydrogenase [NAD(+)] (Homo sapiens), P15428. purified HPGD, NADH fluorescence kinetic, PGE2 substrate. Potency, µM, most hits filed as inhibitors. hit rate 4.3% among 150,000. AID 894, 2007; active means well fitted inhibition curve with a large enough effect, not every such curve was filed as active; inconclusive means small, poorly fitted or top-dose-only effect, or another doubt; inactive means no such curve, though single readings can be large or run the other way
Target sequence (P15428 whole entry, looked up): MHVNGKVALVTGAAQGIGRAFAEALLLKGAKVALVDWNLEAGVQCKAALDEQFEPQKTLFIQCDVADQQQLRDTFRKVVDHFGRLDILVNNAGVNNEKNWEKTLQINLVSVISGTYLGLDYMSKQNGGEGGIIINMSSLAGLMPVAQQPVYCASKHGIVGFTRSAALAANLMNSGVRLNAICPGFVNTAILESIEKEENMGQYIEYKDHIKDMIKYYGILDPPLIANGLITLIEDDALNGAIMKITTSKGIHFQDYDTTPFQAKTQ
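20 nM HPGD preincubated 15 min at room temperature with compound in 50 mM Tris-HCl pH 8, 0.01% Tween 20. Started with 1 mM NAD+ and 30 uM prostaglandin E2; NADH fluorescence (360/450 nm) read 5 times over 30-s intervals, last minus first.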
ALDH1A1 inh = qHTS Assay for Inhibitors of Aldehyde Dehydrogenase 1 (ALDH1A1); Aldehyde dehydrogenase 1A1 (Homo sapiens), P00352; Purified ALDH1A1, NADH fluorescence, propionaldehyde substrate; Potency, µM (series often up to 75.3 µM), hits mostly inhibitors; hit rate 7.3% among 220,000; AID 1030, 2008; active means well fitted inhibition curve with a large enough effect, not every such curve was filed as active; inconclusive means small, poorly fitted or top-dose-only effect, or another doubt; inactive means no such curve, though single readings can be large or run the other way
Target sequence (P00352 whole entry, looked up): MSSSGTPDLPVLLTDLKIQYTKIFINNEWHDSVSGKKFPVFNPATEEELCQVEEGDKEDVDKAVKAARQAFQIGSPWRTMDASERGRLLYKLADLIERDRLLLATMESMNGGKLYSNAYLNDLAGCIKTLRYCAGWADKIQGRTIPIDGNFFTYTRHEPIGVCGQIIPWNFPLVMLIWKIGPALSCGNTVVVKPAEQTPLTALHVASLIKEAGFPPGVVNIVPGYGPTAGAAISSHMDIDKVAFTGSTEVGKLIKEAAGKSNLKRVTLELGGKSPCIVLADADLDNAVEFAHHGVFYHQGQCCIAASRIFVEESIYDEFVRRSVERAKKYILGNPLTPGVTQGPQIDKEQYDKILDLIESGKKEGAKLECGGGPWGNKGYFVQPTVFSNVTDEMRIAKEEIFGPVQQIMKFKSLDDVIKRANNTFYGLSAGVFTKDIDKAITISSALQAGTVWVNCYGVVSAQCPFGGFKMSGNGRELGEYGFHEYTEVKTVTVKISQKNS
HttQ103 aggreg = qHTS Multiplex Assay to Identify Dual Action Probes in a Cell Model of Huntington: Aggregate Formation (GFP); AID 1688, 2009; PC12 HttQ103-GFP aggregates, Acumen cytometry, 40 h; Potency, µM (series often up to 46.1 µM), most hits filed as inhibitors; hit rate 1.1% among 220,000; further: nearly all actives have a fitted effect of over 60% in size
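Steps: seed 1500 PC12 HTTQ103-GFP cells/well; add tebufenozide, 100 nM final; add compound titration; add ATPLite reagent; quantify GFP aggregates by laser scanning cytometry.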
HTT cytoprotect = qHTS Multiplex Assay to Identify Dual Action Probes in a Cell Model of Huntington: Cytoprotection (ATP) | Potency, µM (highest dose often 56.4 µM), usual class: activators | AID 1471, 2008 | PC12 HTT-Q103 induced, cytoprotection, ATP luminescence, 40 h | hit rate 0.14% among 230,000; further: nearly all actives have a fitted effect of over 45% in size
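Huntington model: PC12 line, ecdysone-inducible HTTQ103 exon1–GFP, tebufenozide 100 nM. Test articles in a dose series. Endpoint luminescence from cellular ATP.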
LMNA splice mod = qHTS Assay for Modulators of Lamin A Splicing | hit rate 0.01% among 200,000 | HeLa LMNA splicing GFP/RFP minigene ratio, 48 h | Potency, µM (series often up to 46.1 µM), actives largely listed as inhibitors; active means well fitted inhibition curve with a large enough effect in the signal ratio, with a control signal flat, not every such curve was filed as active; inconclusive means small, poorly fitted or top-dose-only effect, or effect the other way, or a change in a side signal; the % refers to the signal ratio
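Read-out is the ratio of GFP to DsRed2 object intensity, acquired by 488 nm laser-scanning cytometry on HeLa lamin A-EGFP minigene reporter cells. Compound incubation 48 hrs at 37 °C in Opti-MEM with 2% FBS; DMSO 0.5% final.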
A number is an active result; [ ] = another dose, or the depositor's remark. Unless noted, the call rests on the fitted dose curve; in most records, active means well fitted curve in the direction sought with a large enough effect; inconclusive means small, poorly fitted or top-dose-only effect, or another doubt; inactive means no such curve, though single readings can be large; an effect the other way counts as inactive or inconclusive.

What do the screens show for `CCc1nn2c(=O)cc(COC(=O)CNC(=O)COc3ccc(C)cc3)nc2s1`?
LMNA splice mod: inactive

How did CC(=O)N1/C(=C/c2ccc(N(C)C)cc2)C(=O)c2ccccc21 do in these assays?
ALDH1A1 inh: inconclusive; HttQ103 aggreg: inconclusive; HTT cytoprotect: inactive

What do the screens show for `CC(C)[C@@H]1CC[C@@H](C)C[C@H]1OC(=O)C[n+]1cc(-c2ccc(Cl)cc2)n2c1CCCCC2`?
HttQ103 aggreg: inactive[9.22 µM]; HTT cytoprotect: inactive[10 µM]

How did CCOc1ccc(S(=O)(=O)Nc2cccc(-c3ccc(N4CCC(C)CC4)nn3)c2)cc1 do in these assays?
LMNA splice mod: inactive

Results for CCN(CC)CCNc1nc(-c2cccs2)c(CC(=O)O)s1 ?
ALDH1A1 inh: 20µM; HttQ103 aggreg: inactive; HTT cytoprotect: inactive; LMNA splice mod: inactive[9.22 µM]

How did N/C(=N\OC(=O)CCCCCN1C(=O)c2ccccc2C1=O)c1ccccc1 do in these assays?
HPGD block: 12.6µM; ALDH1A1 inh: inconclusive; HttQ103 aggreg: inactive; HTT cytoprotect: inactive[10 µM]; LMNA splice mod: inactive

How did COc1ccc(N=c2scc(-c3ccc(S(=O)(=O)N4CCOCC4)cc3)n2CCCO)cc1 do in these assays?
HPGD block: inactive; ALDH1A1 inh: inconclusive; HttQ103 aggreg: 13µM; HTT cytoprotect: inactive[10 µM]; LMNA splice mod: inconclusive

Results for CC(=O)NNC(=S)NC(=O)c1cccc([N+](=O)[O-])c1 ?
HPGD block: 28.2µM; ALDH1A1 inh: 8.91µM; HttQ103 aggreg: inactive; HTT cytoprotect: inactive[10 µM]; LMNA splice mod: inactive

How did CC(NC(=O)c1ccccc1NC(=O)c1ccco1)c1ccccc1 (configuration not stated) do in these assays?
HPGD block: inactive; ALDH1A1 inh: inactive; HttQ103 aggreg: inactive; HTT cytoprotect: inactive[10 µM]; LMNA splice mod: inactive

Results for COCCNC(=O)CSCc1cc(C)cc(C)c1 ?
ALDH1A1 inh: inactive; HttQ103 aggreg: inactive; HTT cytoprotect: inactive; LMNA splice mod: inactive

How did COc1ccc(Cn2c(-c3ccc(C)cc3)nc3c(c(=O)c4ccccc4n3C)c2=O)cc1 do in these assays?
HPGD block: inactive; ALDH1A1 inh: inconclusive; HttQ103 aggreg: inactive; LMNA splice mod: inconclusive

Results for CC1(O)CC(=O)N(c2ccccc2)O1 (configuration not stated) ?
HPGD block: inactive; ALDH1A1 inh: 22µM; HttQ103 aggreg: inactive; HTT cytoprotect: inactive; LMNA splice mod: inactive

What do the screens show for `O=C(CSc1nc2ccsc2c(=O)n1Cc1ccccc1F)NCc1ccccc1Cl`?
LMNA splice mod: inactive

Results for CC(C)CC(=O)NC(=S)Nc1ccc(NC(=O)c2cccs2)cc1 ?
HPGD block: 7.94µM; ALDH1A1 inh: inconclusive; HttQ103 aggreg: inactive; HTT cytoprotect: inactive; LMNA splice mod: inactive

Results for OCCOCCOc1cccc2[nH]ccc12 ?
ALDH1A1 inh: inactive; HttQ103 aggreg: inactive; HTT cytoprotect: inconclusive; LMNA splice mod: inactive

What do the screens show for `COc1ccc2c(c1)C(=O)c1ccccc1CO2`?
HPGD block: 35µM; ALDH1A1 inh: 4µM; HttQ103 aggreg: inactive; HTT cytoprotect: inactive; LMNA splice mod: inactive

What do the screens show for `COc1ccc(NC(=O)CN2CCOCC2)cc1`?
HPGD block: inactive; ALDH1A1 inh: inconclusive; HttQ103 aggreg: inactive; HTT cytoprotect: inactive; LMNA splice mod: inactive

What do the screens show for `COc1ccc(N=C2SC(CC(=O)Nc3ccccc3)C(=O)N2CCc2ccccn2)cc1` (configuration not stated)?
HPGD block: inactive; ALDH1A1 inh: inactive; HttQ103 aggreg: inactive; LMNA splice mod: inactive

What do the screens show for `NNC(=O)c1cncc(Br)c1`?
HttQ103 aggreg: inactive[9.22 µM]; HTT cytoprotect: inactive[10 µM]

How did O=C(OCc1nnc(-c2ccccc2)o1)c1ccc(S(=O)(=O)NCc2ccco2)cc1 do in these assays?
HPGD block: 11µM; ALDH1A1 inh: inactive; HttQ103 aggreg: inactive; HTT cytoprotect: inactive[10 µM]; LMNA splice mod: inactive

How did C/C(=N/NC(=O)c1ccccc1)C1=C(O)CC(C)(C)CC1=O do in these assays?
ALDH1A1 inh: inconclusive; HttQ103 aggreg: inactive[9.22 µM]; HTT cytoprotect: inactive[10 µM]

What do the screens show for `COc1ccc(NC(=O)CCc2c(C)nn(-c3ccc(N4CCOCC4)nn3)c2C)cc1Cl`?
LMNA splice mod: inactive

Results for O=C(NCc1cn2ccsc2n1)c1cccc(C(F)(F)F)c1 ?
HPGD block: inactive; ALDH1A1 inh: inactive; HttQ103 aggreg: inactive[9.22 µM]; HTT cytoprotect: inactive; LMNA splice mod: inactive

How did O=C(CNC(=O)c1ccccc1)N/N=C/c1cc(Br)ccc1O do in these assays?
HPGD block: inactive; ALDH1A1 inh: inactive; HttQ103 aggreg: 3.2µM; LMNA splice mod: inconclusive

What do the screens show for `COC(=O)c1cc(NC(=S)NCc2ccc(Cl)cc2)cc(C(=O)OC)c1`?
HPGD block: inactive; ALDH1A1 inh: 11µM; HttQ103 aggreg: inactive; HTT cytoprotect: inactive[10 µM]; LMNA splice mod: inconclusive

Results for COc1ccc(NC(=O)c2cccc(S(=O)(=O)N3CCc4ccccc43)c2)cn1 ?
ALDH1A1 inh: 3.2µM; HttQ103 aggreg: inactive; HTT cytoprotect: inactive; LMNA splice mod: inactive

Results for OCc1ccccn1 ?
HttQ103 aggreg: inactive; HTT cytoprotect: inconclusive

How did Nc1nnc(SCC(=O)c2cccc([N+](=O)[O-])c2)s1 do in these assays?
ALDH1A1 inh: inconclusive; HttQ103 aggreg: inactive; HTT cytoprotect: inactive

Results for Cc1cc(NO)c(C(C)C)cc1N=O ?
HPGD block: inactive; ALDH1A1 inh: inactive; HttQ103 aggreg: 3.2µM; HTT cytoprotect: inactive[10 µM]; LMNA splice mod: inconclusive

Results for CCOc1ccc(S(=O)(=O)N(CC)CC)cc1NS(=O)(=O)c1ccc(F)c(F)c1F ?
HPGD block: inactive; ALDH1A1 inh: inconclusive; HttQ103 aggreg: inactive; HTT cytoprotect: inactive[10 µM]; LMNA splice mod: inactive

How did O=C(CCCc1nc2ccccc2s1)NC(c1ccccc1)c1ccccc1 do in these assays?
HPGD block: inactive; ALDH1A1 inh: inactive; HttQ103 aggreg: inactive; HTT cytoprotect: inactive[10 µM]; LMNA splice mod: inactive

How did CC(C)c1nnc(NC(=O)c2cccc(NC(=O)C(F)(F)F)c2)s1 do in these assays?
ALDH1A1 inh: 22µM; HttQ103 aggreg: inactive; HTT cytoprotect: inactive; LMNA splice mod: inactive

How did CCOC(=O)C1=C(C)NC(=S)NC1c1ccc(OC(=O)c2ccco2)cc1 (configuration not stated) do in these assays?
HPGD block: inactive; ALDH1A1 inh: 2.2µM; HttQ103 aggreg: inactive; HTT cytoprotect: inactive[10 µM]; LMNA splice mod: inactive
